In PubChem BioAssay (Tox21):
“And” between values parts separate entries of the source, which are not always exact repeats. Equal values may be shown once. Results filed as inconclusive are left out. A call without a number means that no potency is given here. Where a structure was tested more than once in an assay, its records may differ in their call. The source made the active and inactive calls. Calls follow the shape of the dose curve; as a rule, active = well fitted curve in the direction sought with a large enough effect in the repeat runs; inconclusive = weak or mixed curves; inactive = no such curve, though single readings can be large; an effect the other way counts as inactive or inconclusive.

What was measured:
[1] = A CellTox Green Cytotoxicity Assay to monitor cytotoxicity in HEK293 cells - 40 hour (AID 1224871); also: nearly all actives have a fitted effect of over 45% in size
Method in brief: (§1)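 Dead-cell fluorescence measured kinetically: asymmetric cyanine dye, HEK293, 600 cells/well, 5 h settle, 23 nL cpd/DMSO, 37 C, reads 0–40 h every 8 h.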

[2] = qHTS RealTime-Glo MT Cell Viability Assay in HEK293 cells - 16 hour (AID 1224872); also: nearly all actives have a fitted effect of over 50% in size
Method in brief: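 Homogeneous bioluminescent viability format in HEK293 cells (600 cells/well). Following 5 h at 37 C/5% CO2, 23 nL compound was pintooled; the signal was measured repeatedly during 40 h incubation.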

[3] = qHTS RealTime-Glo MT Cell Viability Assay in HepG2 cells - 8 hour (AID 1224873); also: nearly all actives have a fitted effect of over 55% in size
Method in brief: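 Real-time viability: cells seeded at 600 per well together with NanoLuc and cell-permeant prosubstrate, compounds added after 5 h incubation. Luminescence tracked at 0, 8, 16, 24, 32 and 40 h of exposure.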

[4] = qHTS RealTime-Glo MT Cell Viability Assay in HEK293 cells - 40 hour (AID 1224874); conditions: RealTime-Glo luminescence; max response: stronger effect = lower value; also: nearly all actives have a fitted effect of over 50% in size
Method in brief: (§2)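 600 HEK293 cells per well, dispensed already mixed with RealTime-Glo MT reagents. Compound dosing came 5 h later. The same wells were read for luminescence at 0, 8, 16, 24, 32 and 40 h of exposure at 37 C.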

[5] = A CellTox Green Cytotoxicity Assay to monitor cytotoxicity in HEK293 cells - 24 hour (AID 1224875); also: nearly all actives have a fitted effect of over 45% in size
Method in brief: as §1

[6] = A CellTox Green Cytotoxicity Assay to monitor cytotoxicity in HepG2 cells - 16 hour (AID 1224876); also: nearly all actives have a fitted effect of over 45% in size
Method in brief: (§3)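 First, HepG2 cells (600/well) mixed with reagent were plated; second, after 5 h at 37 C they received compounds via pintool; third, fluorescence was measured at 0 h through 40 h at 8 h intervals.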

[7] = qHTS RealTime-Glo MT Cell Viability Assay in HepG2 cells - 32 hour (AID 1224877); also: nearly all actives have a fitted effect of over 55% in size
Method in brief: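 Cell number in HepG2 cultures estimated from NanoLuc luminescence generated by metabolic reduction of a prosubstrate by living cells. The homogeneous, nonlytic format allowed repeated reads at 0, 8, 16, 24, 32 and 40 h of compound exposure.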

[8] = A CellTox Green Cytotoxicity Assay to monitor cytotoxicity in HepG2 cells - 24 hour (AID 1224878); also: nearly all actives have a fitted effect of over 45% in size
Method in brief: as §3

[9] = A CellTox Green Cytotoxicity Assay to monitor cytotoxicity in HepG2 cells - 40 hour (AID 1224879); also: nearly all actives have a fitted effect of over 40% in size
Method in brief: as §3

[10] = qHTS RealTime-Glo MT Cell Viability Assay in HEK293 cells - 0 hour (AID 1224880); also: nearly all actives have a fitted effect of over 45% in size
Method in brief: as §2
Potency is read from the fitted curve at half-maximal effect.

SMILES | Potency [1] | Potency [2] | Potency [3] | max response [4] | Potency [5] | Potency [6] | Potency [7] | Potency [8] | Potency [9] | Potency [10] | Potency [4]
CC(C)COC(=O)c1ccccc1C(=O)OCC(C)C | inactive | inactive | inactive | 8.51% (inactive) and 5.74% (inactive) | inactive | inactive | inactive | inactive | inactive | inactive | –
CC(C)(c1ccccc1)c1ccc(O)c(C(C)(C)c2ccccc2)c1 | 24.3 µM (active) and 43.6 µM (active) | 21.7 µM (active) and 43.6 µM (active) | 48.5 µM (active) and 38.9 µM (active) | – | 43.2 µM (active) and 49 µM (active) | 48.5 µM (active) and 43.6 µM (active) | 49 µM (active) | 48.5 µM (active) and 43.6 µM (active) | 54.4 µM (active) and 43.6 µM (active) | inactive | 17.2 µM (active) and 43.6 µM (active)
CC(C)(c1ccccc1)c1ccc(O)cc1 | 24.3 µM (active) and 27.5 µM (active) | 48.6 µM (active) and 30.9 µM (active) | inactive and 49 µM (active) | – | 21.7 µM (active) and 43.6 µM (active) | 24.5 µM (active) | inactive | 48.6 µM (active) and 21.9 µM (active) | 48.6 µM (active) and 24.5 µM (active) | inactive | 43.3 µM (active) and 27.5 µM (active)
CN(C)c1ccccc1 | inactive | inactive | inactive | 0.0564% (inactive) and 11.3% (inactive) | inactive | inactive | inactive | inactive | inactive | inactive | –
CS(=O)(=O)NC(=O)c1cc(Oc2ccc(C(F)(F)F)cc2Cl)ccc1[N+](=O)[O-] | inactive | inactive | inactive | 9.57% (inactive) and 9.32% (inactive) | inactive | inactive | inactive | inactive | inactive | inactive | –
O=[N+]([O-])/N=C1\NCCN1Cc1ccc(Cl)nc1 | inactive | inactive | inactive | 1.13% (inactive) and 0.238% (inactive) | inactive | inactive | inactive | inactive | inactive | inactive | –
CC(C)=CC1C(C(=O)OCN2C(=O)C3=C(CCCC3)C2=O)C1(C)C (configuration not stated) | inactive | inactive | inactive | 2.99% (inactive) | inactive | inactive | inactive | inactive | inactive | inactive | –
CCOP(=S)(OCC)OP(=S)(OCC)OCC | inactive | inactive | inactive | 3.87% (inactive) and 10.7% (inactive) | inactive | inactive | – | inactive | inactive | inactive | –
COc1ccc(C=O)cc1OC | inactive | inactive | inactive | 1.59% (inactive) and -6.52% (inactive) | inactive | inactive | inactive | inactive | inactive | inactive | –
C[N+](C)(C)CC(=O)O | inactive | inactive | inactive | 5.5% (inactive) and 7.98% (inactive) | inactive | inactive | inactive | inactive | inactive | inactive | –
CN(C)c1nc(=O)n(C2CCCCC2)c(=O)n1C | inactive | inactive | inactive | 6.15% (inactive) and 0.589% (inactive) | inactive | inactive | inactive | inactive | inactive | inactive | –
S=c1[nH]c2ccccc2[nH]1 | inactive | inactive | inactive | 4.47% (inactive) and 4.64% (inactive) | inactive | inactive and 21.9 µM (active) | – | inactive and 21.9 µM (active) | inactive and 21.9 µM (active) | inactive | –
CSc1nc(NC(C)C)nc(NC(C)C)n1 | inactive | inactive | inactive | -22.1% (inactive) | inactive | inactive | – | inactive | inactive | inactive | –
COc1ccc(O)c(C(C)(C)C)c1 | inactive | inactive | inactive | -6.92% (inactive) and 11.9% (inactive) | inactive | inactive | inactive | – | – | inactive | –
OCCOCCO | inactive | inactive | inactive | -1.92% (inactive) and 3.49% (inactive) | inactive | inactive | inactive | inactive | inactive | inactive | –
CC(C)Nc1nc(Cl)nc(NC(C)C)n1 | inactive | inactive | inactive | -12.4% (inactive) and -17.3% (inactive) | inactive | inactive | inactive | inactive | inactive | inactive | –
N#Cc1c(Cl)c(Cl)c(Cl)c(C#N)c1Cl | 6.79 µM (active) and 5.49 µM (active) | 3.4 µM (active) and 1.55 µM (active) | 42.8 µM (active) and 11 µM (active) | – | 12.1 µM (active) and 9.77 µM (active) | 24.1 µM (active) and 6.92 µM (active) | – | 24.1 µM (active) and 3.09 µM (active) | 19.1 µM (active) and 2.45 µM (active) | inactive | 1.7 µM (active) and 1.1 µM (active)

SMILES | Potency [1] | Potency [2] | Potency [3] | max response [4] | Potency [5] | Potency [6] | Potency [7] | Potency [8] | Potency [9] | Potency [10] | Potency [4]
N#Cc1cccnc1 | inactive | inactive | inactive | -3.64% (inactive) and -3.39% (inactive) | inactive | inactive | inactive | inactive | inactive | inactive | –
O=C1CCCO1 | inactive | inactive | inactive | 17.8% (inactive) and -9.6% (inactive) | inactive | inactive | inactive | inactive | inactive | inactive | –
c1ccc(C2CO2)cc1 (configuration not stated) | inactive | inactive | inactive | -2.54% (inactive) and -3.91% (inactive) | inactive | inactive | inactive | inactive | inactive | inactive | –
O=P(OCCCl)(OCCCl)OCCCl | inactive | inactive | inactive | -9.18% (inactive) and -11.6% (inactive) | inactive | inactive | inactive | inactive | inactive | inactive | –
CCC(=O)Nc1ccc(Cl)c(Cl)c1 | inactive | 44.5 µM (active) | inactive | – | inactive | inactive | – | inactive | inactive | inactive | 22.3 µM (active) and 43.6 µM (active)
CNC(=O)CSP(=S)(OC)OC | inactive | inactive | inactive | -14.6% (inactive) and -0.812% (inactive) | inactive | inactive | – | inactive | inactive | inactive | –
CC1=C(C(=O)Nc2ccccc2)SCCO1 | inactive | inactive | inactive | -20.6% (inactive) and -17.9% (inactive) | inactive | inactive | inactive | inactive | inactive | inactive | –
CCOP(=O)(OCC)OCC | inactive | inactive | inactive | 0.385% (inactive) and 0.0295% (inactive) | inactive | inactive | – | inactive | inactive | inactive | –
CC1CC(=O)O1 (configuration not stated) | inactive | inactive | inactive | 4.47% (inactive) and -6.16% (inactive) | inactive | inactive | inactive | inactive | inactive | inactive | –
CC(O)CN(CC(C)O)CC(C)O (configuration not stated) | inactive | inactive | inactive | 2.85% (inactive) and 7.82% (inactive) | inactive | inactive | – | inactive | inactive | inactive | –
CC(C)(O)C#N | inactive | inactive | inactive | 1.12% (inactive) and 7.67% (inactive) | inactive | inactive | – | inactive | inactive | inactive | –
O=C1C(Cl)=C(Cl)C(=O)c2ccccc21 | 3.9 µM (active) and 4.9 µM (active) | 6.19 µM (active) and 9.77 µM (active) | 21.9 µM (active) and 6.92 µM (active) | – | 3.9 µM (active) and 6.92 µM (active) | 12.3 µM (active) and 4.9 µM (active) | 31 µM (active) and 12.3 µM (active) | 12.3 µM (active) and 3.89 µM (active) | 17.4 µM (active) and 4.36 µM (active) | 5.51 µM (active) | 5.51 µM (active) and 6.92 µM (active)
Oc1ccc(Cl)cc1Cl | inactive | inactive | inactive | 3.11% (inactive) | inactive | inactive | – | inactive | inactive | inactive | –
ClC(Cl)(Cl)c1ccccc1 | inactive | inactive | inactive | 8.54% (inactive) and -1.53% (inactive) | inactive | inactive | inactive | inactive | inactive | inactive | –
CCCCOC(=O)COC(=O)c1ccccc1C(=O)OCCCC | inactive | inactive | inactive | -1.67% (inactive) and 1.98% (inactive) | inactive | inactive | inactive | inactive | inactive | inactive | –
CCNc1nc(Cl)nc(NC(C)(C)C#N)n1 | inactive | inactive | inactive | -8.64% (inactive) and -8.88% (inactive) | inactive | inactive | – | inactive | inactive | inactive | –
CCOS(=O)(=O)OCC | inactive | inactive | inactive | 6.05% (inactive) | inactive | inactive | inactive | inactive | inactive | inactive | –
